# Results: PubChem BioAssay (NCATS)
# Results filed as inconclusive are left out. A call without a number means that no potency is given here. Values without a mark were called inactive. The source made the active and inactive calls. Calls come from the whole dose curve; as a rule, active = well fitted curve in the direction sought with a large enough effect; inconclusive = small, poorly fitted or top-dose-only effect, or another doubt; inactive = no such curve, though single readings can be large; an effect the other way counts as inactive or inconclusive.
# Assays:
# [1] = target: Cytochrome P450 3A7 (Homo sapiens) (UniProt P24462); assay: Cytochrome P450 family 3 subfamily A member 7 (CYP3A7) small molecule antagonists: luciferase biochemical qHTS assay (AID 1963596); conditions: P450-Glo CYP3A7 enzyme luminescence, 1 h; series mostly up to 57.4 µM; note: nearly all actives have a fitted effect of over 40% in size
# Outline: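 Recombinant CYP3A7 P450-Glo luminescent assay: enzyme-proluciferin substrate mix preincubated with compound 10 min at room temperature, reaction started with NADPH regeneration system for 1 h. Luciferin detected by luminescence; ketoconazole as positive control.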
# [2] = Cellular viability qHTS for adrenocortical cancer (ACC) cell line SW-13 (AID 1963989); conditions: SW-13 ACC cells viability, CellTiter-Glo, 48 h; activity (max response): stronger effect = lower value; note: nearly all actives have a fitted effect of over 65% in size;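 for activity (max response): cells grown in serum-free medium with ITS supplement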
# Outline: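 Compound titrations (up to 46 uM final, in DMSO) were applied to SW-13 cells for 48 h at 37C/5% CO2. Reading used CellTiter-Glo after 20 min at room temperature; fitted curves yielded IC50 and efficacy.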
# [3] = Cellular viability qHTS for adrenocortical cancer (ACC) cell line NCI-H295R (AID 1963990); conditions: CellTiter-Glo ATP luminescence, 48 h; series mostly up to 46.1 µM; note: nearly all actives have a fitted effect of over 60% in size
# Outline: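 Readout: CellTiter-Glo luminescence, 20 min RT. Exposure: 48 h, 37C/5% CO2. Cells: NCI-H295R, ITS-DMEM serum-free. Range: up to 46 uM. Analysis: 4PL fit, IC50 plus efficacy.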
# [4] = Viability qHTS for spleen associated tyrosine kinase inhibitor (SYKi) naive MV4-11 cells (AID 1963823); conditions: MV4-11 AML viability, CellTiter-Glo luminescence, 72 h; series mostly up to 45 µM; note: nearly all actives have a fitted effect of over 40% in size
# Outline: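 SYKi-naive MV4-11 AML cells, 500 per well, were exposed to library compounds for 72 hr at 37 C, 5% CO2. Viability was then read by CellTiter-Glo luminescence after 10 min at room temperature.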
# [5] = Viability qHTS for spleen associated tyrosine kinase inhibitor (SYKi) drug resistant MV4-11 cells (AID 1963824); conditions: SYKi-resistant MV4-11 viability, CellTiter-Glo, 72 h; series mostly up to 45 µM; note: nearly all actives have a fitted effect of over 35% in size
# Outline: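 SYK-inhibitor-resistant MV4-11 AML cells were seeded at 500 per well onto compound and cultured 72 hours (37 °C, 5% CO2). CellTiter-Glo was then added, and after 10 min at room temperature, luminescence gave viability.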
# Potency is the fitted concentration of half-maximal effect.
# Sequence of Cytochrome P450 3A7 (Homo sapiens) (P24462 whole entry, looked up): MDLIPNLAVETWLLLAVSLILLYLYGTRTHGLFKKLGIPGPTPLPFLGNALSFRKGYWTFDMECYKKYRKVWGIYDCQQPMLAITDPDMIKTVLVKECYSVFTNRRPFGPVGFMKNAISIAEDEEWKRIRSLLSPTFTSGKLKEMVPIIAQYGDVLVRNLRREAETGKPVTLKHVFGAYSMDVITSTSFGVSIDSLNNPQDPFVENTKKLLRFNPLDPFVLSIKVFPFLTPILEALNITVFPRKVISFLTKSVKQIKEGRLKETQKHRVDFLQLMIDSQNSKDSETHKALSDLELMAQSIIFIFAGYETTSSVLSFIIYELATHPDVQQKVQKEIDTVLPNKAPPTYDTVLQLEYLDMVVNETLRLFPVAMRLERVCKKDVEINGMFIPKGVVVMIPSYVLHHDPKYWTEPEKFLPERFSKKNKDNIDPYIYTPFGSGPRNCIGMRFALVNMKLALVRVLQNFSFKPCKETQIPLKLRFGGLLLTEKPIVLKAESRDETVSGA
smiles,measurement,setting,value
NC1=NC(=O)C(c2ccccc2)O1 (configuration not stated),Potency,[1],inactive
same,activity (max response),[2],8.75%
same,Potency,[3],inactive
O=c1n(Cl)c(=O)n(Cl)c(=O)n1Cl,Potency,[1],inactive
same,activity (max response),[2],8.14%
same,Potency,[3],inactive
NNc1ccccc1,Potency,[4],inactive
C[C@H]1O[C@@H](O[C@H]2CC[C@]3(C=O)C4CC[C@]5(C)[C@@H](C6=CC(=O)OC6)CC[C@]5(O)[C@@H]4CC[C@]3(O)C2)C[C@@H](O)[C@@H]1O (some centres not stated),Potency,[4],0.0563 µM (active)
C=C(C)[C@@]12O[C@@H]1[C@@]1(C)C(=C[C@H]2O)CC[C@@H](O)[C@@H]1C,Potency,[4],inactive
CN1CC[C@]23c4c5ccc(O)c4O[C@H]2[C@@H](O)CC[C@H]3[C@H]1C5,Potency,[1],inactive
same,activity (max response),[2],-1.35%
same,Potency,[3],inactive
CCN[C@@H](C)Cc1cccc(C(F)(F)F)c1,Potency,[1],inactive
same,activity (max response),[2],-3.94%
same,Potency,[3],inactive
N#CC(O[C@@H]1O[C@H](CO)[C@@H](O)[C@H](O)[C@H]1O)c1ccccc1 (some centres not stated),Potency,[4],inactive
CN(C)C(=O)Oc1cc(OC(=O)N(C)C)cc(C(O)CNC(C)(C)C)c1 (configuration not stated),Potency,[1],inactive
same,activity (max response),[2],-8.28%
same,Potency,[3],inactive
COc1ccn(C)c(=O)c1C#N,Potency,[4],inactive
NC(=O)c1cc([N+](=O)[O-])cc([N+](=O)[O-])c1,Potency,[1],11 µM (active)
same,activity (max response),[2],-5.23%
same,Potency,[3],3.66 µM (active)
CCOP(=O)(OCC)Oc1ccc2c(C)cc(=O)oc2c1,Potency,[4],inactive
CCN1C[C@]2(COC)[C@H](O)C[C@H](OC)[C@]34[C@@H]5C[C@]6(O)[C@H](OC(=O)c7ccccc7)[C@@H]5[C@@](O)([C@H]([C@H](OC)[C@H]23)[C@@H]14)[C@@H](O)[C@@H]6OC,Potency,[4],inactive
COCC1OC(=O)c2coc3c2C1(C)C1=C(C3=O)C2CCC(=O)C2(C)CC1O (configuration not stated),Potency,[4],inactive
CC(C)=C1CC[C@]23CO[C@H](C2)[C@@](O)(C(=O)O)CCC13 (some centres not stated),Potency,[4],inactive
CC(C)C1(OO)C=C2C(=O)CC3C(C)(C(=O)O)CCCC3(C)C2CC1 (configuration not stated),Potency,[4],inactive
FC(F)(F)c1cccc(C2=CCN(CCc3ccc4ccccc4c3)CC2)c1,Potency,[4],inactive
CN1CN(c2ccccc2)C2(CCN(CCCC(=O)c3ccc(F)cc3)CC2)C1=O,Potency,[4],inactive
N#CC(O[C@@H]1O[C@H](CO[C@@H]2O[C@H](CO)[C@@H](O)[C@H](O)[C@H]2O)[C@@H](O)[C@H](O)[C@H]1O)c1ccccc1 (some centres not stated),Potency,[1],inactive
same,activity (max response),[2],-16.1%
same,Potency,[3],inactive
O=C1CN=C(c2ccccc2)c2cc([N+](=O)[O-])ccc2N1,Potency,[1],inactive
same,activity (max response),[2],-7.73%
COC1=CC(=O)O[C@@H](CCc2ccccc2)C1,Potency,[4],inactive
CC(=O)[O][Hg][c]1ccccc1,Potency,[1],0.977 µM (active)
same,Potency,[2],1.3 µM (active)
same,Potency,[3],1.46 µM (active)
O=[N+]([O-])c1cc([N+](=O)[O-])c2ccccc2c1,Potency,[1],inactive
same,activity (max response),[2],-5.95%
same,Potency,[3],inactive
CO[C@H]1[C@H](O)[C@H](O[C@H]2CC[C@]3(C)C4CC[C@]5(C)[C@H](C6=CC(=O)OC6)CC[C@]5(O)C4CC[C@@H]3C2)O[C@@H](C)[C@@H]1O (some centres not stated),Potency,[4],0.0252 µM (active)
C[C@H]1O[C@@H](O[C@H]2[C@@H](O)C[C@H](O[C@H]3[C@@H](O)C[C@H](O[C@H]4CC[C@@]5(C)[C@H](CC[C@@H]6[C@@H]5CC[C@]5(C)[C@@H](C7=CC(=O)OC7)CC[C@]65O)C4)O[C@@H]3C)O[C@@H]2C)C[C@H](O)[C@@H]1O,Potency,[1],inactive
same,Potency,[2],0.0184 µM (active)
same,Potency,[3],0.0651 µM (active)
CCCC1CCCCN1 (configuration not stated),Potency,[1],inactive
same,activity (max response),[2],12.1%
same,Potency,[3],inactive
Clc1cccc(SC2CCNCC2)n1,Potency,[4],inactive
CC1CCCC(O)CCC/C=C/c2cc(O)cc(O)c2C(=O)O1 (configuration not stated),Potency,[4],14.3 µM (active)
COP(=O)(OC)OC=C(Cl)Cl,Potency,[1],inactive
same,activity (max response),[2],13.5%
same,Potency,[3],inactive
CC(Cc1ccccc1)NCCCCl (configuration not stated),Potency,[1],inactive
same,activity (max response),[2],-2.78%
same,Potency,[3],inactive
CCC(C)(OC(C)=O)C(=O)O[C@H]1[C@H](OC(C)=O)C[C@@H]2[C@@](C)([C@@H]3C[C@H]4C=CO[C@H]4O3)[C@H](C)C[C@H](OC(C)=O)[C@@]2(COC(C)=O)[C@@]12CO2 (some centres not stated),Potency,[4],inactive
CC[C@H]1C2CC3[C@@H]4N(C)c5ccccc5[C@]45C[C@@H]([C@H]2[C@H]5O)N3[C@H]1O,Potency,[4],inactive
C/C=C(/C)C1C=CC2CC(C)CC(C)C2C1/C(O)=C1\C(=O)NC(CC(C)(O)C(=O)O)C1=O (configuration not stated),Potency,[4],inactive
CCCCC(CC)COC(=O)c1ccccc1C(=O)OCC(CC)CCCC (configuration not stated),Potency,[1],inactive
same,activity (max response),[2],14%
same,Potency,[3],inactive
CNC(C)(C)Cc1ccccc1,Potency,[1],inactive
same,activity (max response),[2],-4.09%
same,Potency,[3],inactive
CCN[C@@H](C)Cc1ccccc1,Potency,[1],inactive
same,activity (max response),[2],-5.58%
same,Potency,[3],inactive
CC1Sc2c(C(=O)O)c(=O)c3cc(F)c(N4CCNCC4)cc3n21 (configuration not stated),Potency,[1],inactive
same,activity (max response),[2],7.63%
same,Potency,[3],inactive
Fc1cc(Br)ccc1CBr,Potency,[1],inactive
same,activity (max response),[2],13.3%
same,Potency,[3],inactive
CC[C@H](C)[C@@H]([C@@H](CC(=O)N1CCC[C@H]1[C@H](OC)[C@@H](C)C(=O)N[C@@H](Cc1ccccc1)c1nccs1)OC)N(C)C(=O)[C@@H](NC(=O)C(C)(C)N)C(C)C,Potency,[4],inactive
Nc1ncnc2c1ncn2[C@@H]1O[C@@H]2COP(O)(=S)O[C@H]2[C@H]1O (some centres not stated),viability (% of control),[4],76.1% [at 9.25 µM]
same,"viability, % of control",[5],81% [at 9.25 µM]
O=C(N[C@@H](COc1ccc2[nH]c(=O)[nH]c2c1)c1ccccc1)c1cccn(Cc2ccc(F)c(F)c2)c1=O,Potency,[4],11.6 µM (active)
same,Potency,[5],11.6 µM (active)
C[C@@]1(CO)[C@H](O)CC[C@@]2(C)[C@H]1CC[C@H]1C[C@@H]3C[C@@]12CC[C@]3(O)CO,Potency,[4],1.01 µM (active)
same,Potency,[5],1.01 µM (active)
